Experiment [1] concerns PRMT1 (protein arginine N-methyltransferase 1). Nature of the experiment: small molecules binding arginine methyltransferase PRMT1 – biochemical, small-molecule microarray, 635 nm fluorescence, primary screen (AID 1088).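 Note: binding of Prmt1 protein to compounds spotted on small-molecule microarray slides.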 The settings on record: higher = more signal.
The nature of experiment [2]: growth effects on S. cerevisiae YJM789 – YJM789 clinical isolate, OD600, 24 h, basal, primary screen (AID 1089).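 Note: growth of clinical yeast isolate S. cerevisiae YJM 789 seeded 1000 cells per well; test concentration not given here.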 The settings on record: higher = more signal, called active from +8 up or from −8 down.
The nature of experiment [3]: S. pombe growth modifiers, basal conditions – strain 972, OD600, 24 h, no modulator, primary screen (AID 1090).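 Note: basal condition with compound alone and no growth modifier present; test concentration not given here.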 Particulars: S. pombe 972 growth, higher = more signal, called active from +8 up or from −8 down.
The nature of experiment [4]: budding yeast growth modifiers under rapamycin – strain BY4716, OD600, 96 h, primary screen (AID 1091). Note: test concentration not given here. The settings on record: S. cerevisiae BY4716 + rapamycin, higher = more signal, called active from +8 up or from −8 down.
Experiment [5] has as its target Torsin-1A-interacting protein 2 (Homo sapiens) (UniProt Q8NFQ8). Description: small molecules binding lysate-expressed LULL1 – cell lysate, human LULL1 lysate, 635/667 nm fluorescence, primary screen (AID 1092).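 Note: probe is lysate of COS7 cells overexpressing human LULL1; score merges per-feature 667 nm fluorescence with signal-to-noise.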 Particulars: small-molecule microarray, hLULL1 lysate binding, 635 nm fluorescence; higher = more signal.
Experiment [6] in a line: optical density change of DRC41 E. coli – strain DRC41, OD650, 24 h, E. coli filamentation project, primary screen (AID 1093).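 Note: MC1000 strain lacking acrAB efflux and sulA so SOS filamentation is blocked; test concentration not given here.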 Particulars: E. coli DRC41 growth, higher = more signal, called active from +8 up or from −8 down.
Experiment [7] is described as follows: probe aLefty2 binding to arrayed compounds – biochemical, biotinylated probe, 635/667 nm fluorescence, primary screen (AID 1094).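 Note: score merges spot fluorescence near 667 nm with spot signal-to-noise ratio.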 The settings on record: small-molecule microarray, higher = more signal.
The test system of experiment [8] is Noggin (protein binding on small-molecule microarray). Nature of the experiment: small molecules binding Noggin protein – biochemical, 635/667 nm fluorescence, primary screen (AID 1095).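 Note: score merges 667 nm feature fluorescence with signal to noise over triplicate slides.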 The settings on record: 635 nm fluorescence, higher = more signal.
For experiment [9], the target named is Neurogenic locus notch homolog protein 3 (Homo sapiens) (UniProt Q9UM47). Nature of the experiment: small molecules binding NOTCH3 protein – biochemical, 635/667 nm fluorescence, primary screen (AID 1096). The settings on record: small-molecule microarray, 635 nm fluorescence, higher = more signal.
Experiment [10] can be described thus: probe aEGFR binding to arrayed compounds – biochemical, biotinylated probe, 635/667 nm fluorescence, primary screen (AID 1097).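 Note: probe is a biotinylated anti-EGFR antibody binding compounds printed on slides; score combines fluorescence near 667 nm and signal to noise of each spot.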 The settings on record: small-molecule microarray, higher = more signal.
In experiment [11] the test system is Plasmodium falciparum Sir2 (PF13_0152, Sir2A). Description: Plasmodium falciparum Sir2A binding compounds – biochemical, small-molecule microarray, 635 nm fluorescence, primary screen (AID 1098).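 Note: score merges spot fluorescence intensity with its signal-to-noise ratio.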 The settings on record: fluorescence 635 nm, higher = more signal.
A short description of experiment [12]: probe aDKK1 binding to arrayed compounds – biochemical, biotinylated probe, 635/667 nm fluorescence, primary screen (AID 1099).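 Note: score merges 667nm spot fluorescence with signal to noise across triplicate slides; reference of the scale not given here.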 The settings on record: small-molecule microarray, higher = more signal.
A short description of experiment [13]: probe aCHRDL2 binding to arrayed compounds – biochemical, biotinylated probe, 635/667 nm fluorescence, primary screen (AID 1100). Particulars: small-molecule microarray, higher = more signal.
A short description of experiment [14]: change in splice reporter luminescence, either direction, cell-based, HEK293, spliceosome inhibition project, primary screen (AID 1101).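 Note: HEK293 cells carrying a splicing-competent luciferase reporter gene; test concentration not given here.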 The settings on record: HEK293 splicing luciferase reporter, 24 h, higher = more signal, called active from +8 up or from −8 down. A general note: Reporter assays use an easily measured gene product as a stand-in for the process of interest.

The target of experiment [15] is Fibroblast growth factor 10 (Homo sapiens) (UniProt O15520). Nature of the experiment: compounds binding fibroblast growth factor 10 – biochemical, small-molecule microarray, 635 nm fluorescence, primary screen (AID 1102). Particulars: FGF10 binding, fluorescence 635 nm, higher = more signal.
Experiment [16] has as its system glycogen synthase kinase-3 (GSK3A per assay name; protocol says GSK3B). Nature of the experiment: compounds binding glycogen synthase kinase-3 – biochemical, small-molecule microarray, 635 nm fluorescence, GSK3A, primary screen (AID 1103). Note: the record names both GSK3A and GSK3B. The settings on record: fluorescence 635 nm, higher = more signal.
In experiment [17] the target is Epidermal growth factor receptor (Homo sapiens) (UniProt P00533). Description: compounds binding epidermal growth factor receptor – biochemical, small-molecule microarray, 635 nm fluorescence, primary screen (AID 1104).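 Note: score merges 667 nm emission intensity with spot signal to noise over triplicate slides.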 The settings on record: EGFR binding, higher = more signal.
For experiment [18], the target named is Follistatin-related protein 3 (Homo sapiens) (UniProt O95633). Description: compounds binding follistatin-related protein 3 – biochemical, small-molecule microarray, 635 nm fluorescence, primary screen (AID 1105).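 Note: score merges emission near 667 nm and signal to noise per printed spot across three slides.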 The settings on record: FSTL3 binding, higher = more signal.
Experiment [19] addresses Dickkopf-related protein 1 (Homo sapiens) (UniProt O94907). Description: small molecules binding DKK1 protein – biochemical, small-molecule microarray, 635 nm fluorescence scan, primary screen (AID 1106).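 Note: score merges emission near 667 nm with signal to noise over three replicate slides.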 The settings on record: higher = more signal.
The subject of experiment [20] is Inhibin beta A chain (activin A). Nature of the experiment: small molecules binding activin A – biochemical, small-molecule microarray, 635 nm fluorescence scan, primary screen (AID 1107).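 Note: mouse activin A protein probed at 4.33 µg/mL on printed slides; score merges bound-protein fluorescence near 667 nm with spot signal-to-noise.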 Particulars: INHBA, higher = more signal.

The source made the active and inactive calls.

Dickkopf-related protein 1 (Homo sapiens), sequence (O94907 whole entry, looked up): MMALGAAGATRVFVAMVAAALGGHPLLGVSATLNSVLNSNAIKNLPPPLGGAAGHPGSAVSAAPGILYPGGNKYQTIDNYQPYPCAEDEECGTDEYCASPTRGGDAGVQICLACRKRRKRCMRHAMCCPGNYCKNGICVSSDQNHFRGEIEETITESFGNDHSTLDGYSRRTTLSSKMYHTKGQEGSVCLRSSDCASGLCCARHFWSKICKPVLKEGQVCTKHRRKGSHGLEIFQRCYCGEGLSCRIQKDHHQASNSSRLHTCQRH
Torsin-1A-interacting protein 2 (Homo sapiens), sequence (Q8NFQ8 whole entry, looked up): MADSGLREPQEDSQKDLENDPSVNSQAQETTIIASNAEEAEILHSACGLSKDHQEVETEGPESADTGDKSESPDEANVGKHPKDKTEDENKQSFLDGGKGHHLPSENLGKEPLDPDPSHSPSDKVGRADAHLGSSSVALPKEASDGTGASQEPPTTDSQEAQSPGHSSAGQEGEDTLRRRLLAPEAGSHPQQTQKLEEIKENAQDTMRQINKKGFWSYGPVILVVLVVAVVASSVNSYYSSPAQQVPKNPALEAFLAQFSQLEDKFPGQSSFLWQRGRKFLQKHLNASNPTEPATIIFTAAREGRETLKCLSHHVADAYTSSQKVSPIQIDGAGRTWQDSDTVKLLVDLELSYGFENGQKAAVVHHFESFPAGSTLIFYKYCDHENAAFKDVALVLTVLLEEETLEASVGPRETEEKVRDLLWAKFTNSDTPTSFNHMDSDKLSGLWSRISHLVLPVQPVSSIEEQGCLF
Neurogenic locus notch homolog protein 3 (Homo sapiens), sequence (Q9UM47 whole entry, looked up): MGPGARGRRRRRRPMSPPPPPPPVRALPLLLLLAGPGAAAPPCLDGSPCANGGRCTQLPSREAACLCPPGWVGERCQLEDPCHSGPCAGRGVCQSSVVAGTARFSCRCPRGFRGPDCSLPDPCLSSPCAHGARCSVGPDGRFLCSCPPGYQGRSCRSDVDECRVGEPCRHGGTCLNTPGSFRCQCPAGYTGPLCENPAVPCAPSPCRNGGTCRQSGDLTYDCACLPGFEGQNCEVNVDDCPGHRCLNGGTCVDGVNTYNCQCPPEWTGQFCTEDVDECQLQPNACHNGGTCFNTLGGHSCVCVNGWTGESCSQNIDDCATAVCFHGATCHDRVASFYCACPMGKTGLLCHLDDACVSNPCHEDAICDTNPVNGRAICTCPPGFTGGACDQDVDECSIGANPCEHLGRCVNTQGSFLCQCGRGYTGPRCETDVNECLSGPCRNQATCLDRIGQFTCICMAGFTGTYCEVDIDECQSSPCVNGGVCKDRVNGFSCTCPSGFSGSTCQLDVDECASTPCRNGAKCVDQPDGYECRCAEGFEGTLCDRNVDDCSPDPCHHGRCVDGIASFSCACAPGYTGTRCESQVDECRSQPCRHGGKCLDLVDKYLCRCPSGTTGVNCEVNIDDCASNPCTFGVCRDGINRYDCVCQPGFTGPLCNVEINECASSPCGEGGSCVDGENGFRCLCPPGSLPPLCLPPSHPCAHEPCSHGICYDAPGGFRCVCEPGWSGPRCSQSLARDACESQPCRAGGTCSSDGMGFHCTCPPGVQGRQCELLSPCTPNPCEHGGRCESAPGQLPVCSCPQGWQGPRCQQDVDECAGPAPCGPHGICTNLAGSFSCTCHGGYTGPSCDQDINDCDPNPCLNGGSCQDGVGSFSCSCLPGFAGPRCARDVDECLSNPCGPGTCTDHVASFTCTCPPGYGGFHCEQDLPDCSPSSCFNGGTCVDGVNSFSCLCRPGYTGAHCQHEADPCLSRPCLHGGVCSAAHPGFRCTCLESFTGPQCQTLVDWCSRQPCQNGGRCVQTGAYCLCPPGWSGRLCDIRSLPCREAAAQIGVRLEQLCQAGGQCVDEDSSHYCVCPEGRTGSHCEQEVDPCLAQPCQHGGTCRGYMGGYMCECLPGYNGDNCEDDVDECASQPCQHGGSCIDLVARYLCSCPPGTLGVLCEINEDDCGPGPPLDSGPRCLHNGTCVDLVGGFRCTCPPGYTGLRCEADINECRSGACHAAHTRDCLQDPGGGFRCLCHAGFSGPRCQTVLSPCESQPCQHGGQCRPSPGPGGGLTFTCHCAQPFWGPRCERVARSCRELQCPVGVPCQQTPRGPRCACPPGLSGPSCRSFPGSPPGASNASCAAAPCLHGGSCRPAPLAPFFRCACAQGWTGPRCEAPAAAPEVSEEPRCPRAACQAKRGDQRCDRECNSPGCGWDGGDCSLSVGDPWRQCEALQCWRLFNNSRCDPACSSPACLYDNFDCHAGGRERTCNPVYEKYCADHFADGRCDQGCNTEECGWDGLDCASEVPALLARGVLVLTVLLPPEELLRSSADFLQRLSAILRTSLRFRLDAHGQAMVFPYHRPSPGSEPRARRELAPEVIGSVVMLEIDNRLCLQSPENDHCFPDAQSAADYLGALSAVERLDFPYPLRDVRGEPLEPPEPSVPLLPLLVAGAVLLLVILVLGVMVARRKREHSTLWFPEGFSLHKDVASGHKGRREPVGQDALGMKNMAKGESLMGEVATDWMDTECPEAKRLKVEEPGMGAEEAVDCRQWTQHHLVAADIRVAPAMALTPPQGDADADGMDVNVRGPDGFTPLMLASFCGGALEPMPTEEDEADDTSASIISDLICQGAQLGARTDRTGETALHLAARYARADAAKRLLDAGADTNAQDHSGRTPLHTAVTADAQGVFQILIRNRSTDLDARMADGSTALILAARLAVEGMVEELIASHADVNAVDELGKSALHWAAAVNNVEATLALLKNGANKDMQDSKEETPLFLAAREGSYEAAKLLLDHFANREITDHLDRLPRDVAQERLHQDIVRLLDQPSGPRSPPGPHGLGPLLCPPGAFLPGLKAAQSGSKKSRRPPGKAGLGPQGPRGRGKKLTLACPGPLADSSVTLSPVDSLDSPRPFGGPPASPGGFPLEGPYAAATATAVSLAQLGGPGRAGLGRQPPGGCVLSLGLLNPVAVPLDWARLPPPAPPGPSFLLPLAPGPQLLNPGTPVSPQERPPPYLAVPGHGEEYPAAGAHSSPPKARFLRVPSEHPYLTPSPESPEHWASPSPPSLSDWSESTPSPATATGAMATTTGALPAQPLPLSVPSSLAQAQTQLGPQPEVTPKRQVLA
Fibroblast growth factor 10 (Homo sapiens), sequence (O15520 whole entry, looked up): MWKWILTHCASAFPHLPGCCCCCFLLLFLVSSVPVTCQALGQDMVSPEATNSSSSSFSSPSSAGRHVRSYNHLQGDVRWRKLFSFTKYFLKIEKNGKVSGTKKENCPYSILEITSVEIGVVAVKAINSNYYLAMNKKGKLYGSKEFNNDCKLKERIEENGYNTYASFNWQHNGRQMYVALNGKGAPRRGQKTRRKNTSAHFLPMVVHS
Epidermal growth factor receptor (Homo sapiens), sequence (P00533 whole entry, looked up): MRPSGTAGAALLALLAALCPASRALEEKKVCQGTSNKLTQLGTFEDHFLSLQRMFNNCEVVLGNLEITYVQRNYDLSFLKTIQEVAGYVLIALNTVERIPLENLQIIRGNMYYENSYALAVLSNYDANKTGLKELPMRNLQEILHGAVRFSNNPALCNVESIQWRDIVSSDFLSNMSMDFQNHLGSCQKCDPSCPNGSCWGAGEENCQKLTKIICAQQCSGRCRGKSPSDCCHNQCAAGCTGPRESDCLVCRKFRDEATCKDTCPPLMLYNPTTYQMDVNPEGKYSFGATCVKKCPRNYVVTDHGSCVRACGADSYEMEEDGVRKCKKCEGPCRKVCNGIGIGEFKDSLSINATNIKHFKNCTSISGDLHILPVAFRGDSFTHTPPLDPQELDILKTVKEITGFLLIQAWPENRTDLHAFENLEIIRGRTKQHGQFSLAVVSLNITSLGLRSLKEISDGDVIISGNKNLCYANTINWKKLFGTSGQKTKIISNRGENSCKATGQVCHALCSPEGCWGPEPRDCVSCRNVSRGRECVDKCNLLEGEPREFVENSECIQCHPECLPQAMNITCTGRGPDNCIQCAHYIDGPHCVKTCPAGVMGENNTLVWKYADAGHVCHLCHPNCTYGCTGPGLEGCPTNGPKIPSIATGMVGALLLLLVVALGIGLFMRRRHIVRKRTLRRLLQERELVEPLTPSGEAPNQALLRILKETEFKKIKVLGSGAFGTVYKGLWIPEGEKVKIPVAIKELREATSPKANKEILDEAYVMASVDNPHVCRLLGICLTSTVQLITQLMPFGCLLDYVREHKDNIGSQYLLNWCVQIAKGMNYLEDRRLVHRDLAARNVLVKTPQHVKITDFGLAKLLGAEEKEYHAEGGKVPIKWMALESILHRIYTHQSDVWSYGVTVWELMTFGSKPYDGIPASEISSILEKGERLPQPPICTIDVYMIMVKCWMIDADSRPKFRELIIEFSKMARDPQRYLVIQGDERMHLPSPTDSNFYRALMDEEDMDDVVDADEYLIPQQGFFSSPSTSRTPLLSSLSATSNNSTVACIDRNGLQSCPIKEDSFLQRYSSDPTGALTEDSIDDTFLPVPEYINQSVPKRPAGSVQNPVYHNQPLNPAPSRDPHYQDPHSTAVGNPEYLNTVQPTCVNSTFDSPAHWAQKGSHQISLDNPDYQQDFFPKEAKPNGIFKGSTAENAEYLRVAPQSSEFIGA
Follistatin-related protein 3 (Homo sapiens), sequence (O95633 whole entry, looked up): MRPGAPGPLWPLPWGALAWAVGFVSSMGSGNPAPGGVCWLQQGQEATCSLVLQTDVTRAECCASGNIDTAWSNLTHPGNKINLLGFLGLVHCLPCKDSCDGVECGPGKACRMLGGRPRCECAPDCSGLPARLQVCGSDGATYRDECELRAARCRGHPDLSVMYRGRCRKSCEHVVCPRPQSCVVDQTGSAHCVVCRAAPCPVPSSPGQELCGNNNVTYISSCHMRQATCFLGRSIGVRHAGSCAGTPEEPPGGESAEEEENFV

As to `COCCOC(=O)N1C(=O)[C@@]2(c3cc(C#CC4=CCCCC4)ccc31)[C@H](c1ccccc1OCCO)N1[C@H](c3ccccc3)[C@H](c3ccccc3)OC(=O)[C@H]1[C@@H]2C(=O)NC[C@H](O)c1ccccc1`, the composite z-score in [1] was 1.54; in [5], 2.54; in [7], -0.0671; in experiment [8], 1.45; in experiment [9] it was 1.07; in [10], -0.0476. The composite z-score in experiment [11] is 1.53; in experiment [12], 0.036; in experiment [13], -0.135; in experiment [15], 1.19; in experiment [16], 1.3; in experiment [17], 0.741. The figures for the composite z-score in [18], in [19] and in experiment [20] were 1.42, 0.752 and 0.755, respectively. Also, the z-score is 1.01 (inactive) in [2]; 0.785 (inactive) in experiment [3]; 3.28 (inactive) in [4]; -0.314 (inactive) in experiment [6]; -1.76 (inactive) in [14].

As to `[N-]=[N+]=Nc1ccccc1C[C@]1(C(=O)N2CCOCC2)COC(c2ccc(OCCCO)cc2)=N1`, the composite z-score is 1.56 in [1]; 3.51 in experiment [5]; 0.0446 in [7]; 0.182 in [8]; 1.06 in [9]; 0.0308 in experiment [10]. Moreover, the composite z-score was 1.6 in experiment [11]; 0.399 in [12]; 0.948 in experiment [13]; 0.613 in experiment [15]; 1.33 in [16]; -0.262 in experiment [17]. For the same compound, the composite z-score in [18] is 0.634; in experiment [19] it was -0.259; in experiment [20] it was 0.959. Besides, the z-score in [2] was -2.05 (inactive); in [3] it was -5.79 (inactive); in experiment [4], -2.08 (inactive); in [6], 1.91 (inactive); in experiment [14], -0.59 (inactive).

`COC(=O)[C@@]1(Cc2ccc(OC)cc2)[C@H]2c3cc(C(=O)N4CCCC4)n(CCc4c[nH]c5ccc(OC)cc45)c3C[C@H]2CN1C(=O)c1ccccc1`: the composite z-score in experiment [1] is 0.0079; in experiment [5], 3.03; in experiment [7], 0.722; in experiment [8], -0.0307; in experiment [9] it was 1.02; in experiment [10], 0.318. The composite z-score is 0.789 in experiment [11]; 1.5 in [12]; 1.55 in experiment [13]; 0.591 in [15]; 1.14 in experiment [16]; -0.0086 in experiment [17]. Also, the composite z-score in experiment [18] is 1.19; in [19], -0.299; in experiment [20] it was 0.877. Further, the z-score in experiment [2] is 0.425 (inactive); in [3], 1.84 (inactive); in [4] it was 4.15 (inactive); in experiment [6], -0.669 (inactive); in experiment [14], -1.21 (inactive).

As to `C=CCN1C(=O)[C@]2(CCS(=O)(=O)c3ccccc3)N=C(c3ccc(OCCCO)cc3)O[C@@H]2c2ccccc21`, the composite z-score was found to be 1.54 in [1]; 3.65 in [5]; 0.0416 in experiment [7]; 1.49 in experiment [8]; 1.1 in experiment [9]; 0.0574 in [10]. Besides, the composite z-score in experiment [11] is 1.38; in experiment [12], -0.317; in experiment [13], 0.7; in [15], 0.732; in [16], 1.29; in experiment [17], 0.387. The values for the composite z-score in experiment [18], in experiment [19] and in experiment [20] were 1.43, 0.466 and 1.18, respectively. Besides, the z-score in experiment [2] was -0.523 (inactive); in experiment [3], -1.16 (inactive); in experiment [4], 2.46 (inactive); in [6] it was 0.624 (inactive); in experiment [14], -1.81 (inactive).

In the case of `COCCOC(=O)N1C(=O)[C@@]2(c3cc(C#CC4(O)CCCCCC4)ccc31)[C@H](C(=O)Nc1nc3ccccc3s1)[C@H]1C(=O)O[C@H](c3ccccc3)[C@H](c3ccccc3)N1[C@@H]2c1ccc(O)cc1`, the composite z-score in experiment [1] was 1.54; in experiment [5], 2.21; in experiment [7] it was -0.0022; in [8], 0.683; in [9] it was 1.04; in experiment [10], 0.0692. Moreover, the composite z-score was 1.26 in experiment [11]; 0.316 in experiment [12]; 0.407 in [13]; 0.992 in [15]; 1.29 in experiment [16]; 0.605 in experiment [17]. In addition, the composite z-score in experiment [18] was determined as 1.3; in [19], 0.875; in experiment [20] it was 0.363. The z-score was 0.806 (inactive) in experiment [2]; 0.572 (inactive) in experiment [3]; 1.33 (inactive) in experiment [4]; 0.0347 (inactive) in experiment [6]; 1.36 (inactive) in experiment [14].

The values above are taken from PubChem BioAssay.
